Hits are enriched below; roughly 2.8% of the tested compounds scored in any of these assays.
WRN inhibitor = WRN helicase (human) inhibition. Q14191. hit rate 0.46% among 360,000. WRN helicase unwinding, fluorescent forked duplex, kinetic. AID 651768. Potency, µM (top dose mostly 114 µM), without a hit: at the top dose activity change, negative = inhibition, hits mostly inhibitors; further: potency means the concentration at half of the fitted maximal effect; on the % scale 0 is the no-effect control and ±100 the full control effect; nearly all actives have a fitted effect of over 55% in size
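Enzyme (20 nM final) and test compound sit together 15 min at room temperature before substrate addition. Substrate is a single-forked duplex oligonucleotide (100 nM) labelled with fluorophore and quencher, with 2 mM ATP; helicase unwinding raises red fluorescence, read kinetically.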
POLK inh = DNA polymerase kappa (human) inhibition. Q9UBT6. purified Pol kappa, fluorescent DNA synthesis assay, 10 min. Potency, µM (highest dose often 107 µM), for inactives: at the top dose activity, negative = inhibition, usual class: inhibitors. hit rate 0.53% among 400,000; further: potency means the concentration at half of the fitted maximal effect; on the % scale 0 is the no-effect control and ±100 the full control effect
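Pol kappa 10 nM + cpd, 15 min RT; start w/ substrate 50 nM final; fluorescence kinetic read, 0 and 10 min. Neg ctrl: buffer, no enzyme.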
POLI inh = inhibitors of human DNA polymerase iota; AID 588590; Pol iota fluorescent replication assay, 10 min; Potency, µM (top dose mostly 115 µM), for the others: at the highest dose activity, negative = inhibition, actives largely listed as inhibitors; Q9UNA4; hit rate 1% among 390,000; further: potency means the concentration at half of the fitted maximal effect
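Fluorescent replication assay read twice, at 0 min and 10 min after adding 50 nM (final) substrate. Enzyme (10 nM) and compounds were first incubated 15 min at room temperature; enzyme-free buffer wells were negative controls.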
POLH inh = blocks human DNA polymerase eta activity; Q9Y253; Potency, µM (series often up to 114 µM), for the others: at the highest dose activity change, negative = inhibition, hits mostly inhibitors; hit rate 1.2% among 390,000; recombinant Pol eta, fluorescent DNA replication assay; further: potency means the concentration at half of the fitted maximal effect; on the % scale 0 is the no-effect control and ±100 the full control effect
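Fluorescent replication assay: 50 nM final substrate added after a 15 min room-temperature compound preincubation with 10 nM enzyme. Signal taken at 0 min and again at 10 min.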
POLB inh = blocks human DNA polymerase beta activity | hit rate 1.3% among 340,000 | Pol beta primer extension/strand displacement, fluorescence kinetic | Potency, µM (series often up to 114 µM), for the others: top-dose activity change, negative = inhibition, usual class: inhibitors | P06746; further: potency means the concentration at half of the fitted maximal effect; on the % scale 0 is the no-effect control and ±100 the full control effect
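Homogeneous kinetic assay of primer extension and strand displacement by 10 nM Pol beta, preincubated 15 min at room temperature with compound before 50 nM substrate (final) was added. Read at 0 and 10 min; four-parameter Hill fit.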
PI5P4Ka inh = PI5P4K alpha (human) kinase inhibition; P48426; PI5P4Kalpha enzyme, ADP-Glo luminescence, 60 min; active compounds read low; max response, %; hit rate 1.2% among 330,000; AID 652105; active means max response of -50% or lower; inconclusive means between -30% and -50%; inactive means -30% or higher; further: value at the top dose of about 77 µM; on the % scale 0 is the no-effect control and ±100 the full control effect
Target sequence (P48426 whole entry, looked up): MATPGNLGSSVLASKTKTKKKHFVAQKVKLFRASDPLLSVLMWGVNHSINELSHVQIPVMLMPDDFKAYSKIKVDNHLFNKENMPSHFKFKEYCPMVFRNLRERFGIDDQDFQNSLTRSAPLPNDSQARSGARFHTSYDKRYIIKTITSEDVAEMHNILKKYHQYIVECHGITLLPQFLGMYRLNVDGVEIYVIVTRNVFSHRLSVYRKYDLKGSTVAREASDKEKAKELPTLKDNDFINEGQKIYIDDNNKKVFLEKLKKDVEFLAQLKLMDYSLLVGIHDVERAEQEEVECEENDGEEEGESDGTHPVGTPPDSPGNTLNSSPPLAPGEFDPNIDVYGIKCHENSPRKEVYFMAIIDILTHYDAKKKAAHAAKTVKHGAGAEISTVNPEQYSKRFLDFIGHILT
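Luminescence from ADP-Glo served as readout of PI5P4Kalpha activity in a qHTS format. Reaction: enzyme, substrate, compound, ATP at 5 microM final, 60 min at RT.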
Numbers without * were called inactive; ? = inconclusive; nt = not tested or not shown; [ ] = remark or other dose. Unless noted, the call rests on the fitted dose curve; in most records, active means well fitted curve in the direction sought with a large enough effect; inconclusive means small, poorly fitted or top-dose-only effect, or another doubt; inactive means no such curve, though single readings can be large; an effect the other way counts as inactive or inconclusive.

SMILES	WRN inhibitor	POLK inh	POLI inh	POLH inh	POLB inh	PI5P4Ka inh
Cc1ccc(N(C)S(=O)(=O)c2nnc(NC(=O)c3ccco3)s2)cc1	-2%	9%	29%	-5%	30%	-5
O=C(CSc1nc2sc3c(c2c(=O)n1-c1ccccc1)CCCC3)N/N=C/c1ccc(C(=O)O)cc1	1%[11.6 µM]	?	40µM*	?	?	-11
COc1ccc(NC(=S)NCCCCCC(=O)C[N+](=O)[O-])cc1	-7%[11.6 µM]	-4%	?	79µM*	-1%	-11
CC1=C(CO)C(=O)OC([C@@H](C)C2CC[C@H]3C4C[C@H]5O[C@]56[C@@H](O)C=CC(=O)[C@]6(C)C4CC[C@]23C)C1 (stereo partly specified)	?	-18%	?	50µM*	?	?
CCN(C(=O)Cn1nnc2sc3c(c2c1=O)CCC(C(C)(C)C)C3)c1cccc(C)c1 (stereo unspecified)	nt	1%	29%	nt	-3%	nt
N#CCSc1nc2sccc2c(=O)n1-c1ccccc1	-11%	-7%	37%	-6%	12%	-70*
CCN(C(=O)COC(=O)/C(C#N)=C/c1ccc(N(C)C)cc1)C1CCS(=O)(=O)C1 (stereo unspecified)	?	?	56µM*	-19%	nt	-6
COc1ccc(NC(=S)N(CCCN2CCOCC2)C(C)c2cc3cccc(OC)c3o2)cc1 (stereo unspecified)	-7%	-3%	42%	-22%	-1%	3
CCc1ccc(CNc2ccc3c(c2)ncn3CC)cc1	-9%	-16%	158%	-16%	0%	-9
Oc1[nH]c2ccccc2c1N=Nc1ccccn1	-16%	-6%	8%	?	nt	0
Cc1cccc(Nc2nnc(-c3ccc(C)c(S(=O)(=O)NCC4CCCO4)c3)c3ccccc23)c1 (stereo unspecified)	nt	9%	21%	-20%	25%	nt
CSc1cccc(NC(=O)CN(Cc2ccc(Cl)cc2)S(C)(=O)=O)c1	-16%[57.1 µM]	-10%	89µM*	-3%	-4%	nt
Nc1ccc2c(c1)C(O)c1cccc(C(=O)O)c1-2 (stereo unspecified)	?	-26%	21%	?	nt	5
COc1ccc(CCNC(=O)CCCCn2c(=O)c3ccccc3n(Cc3cccc(C)c3)c2=O)cc1OC	nt	3%	17%	-18%	0%	nt
O=C(Cc1ccccc1[N+](=O)[O-])NCCCc1ccccc1	3%	-16%	94%	-9%	-2%	-17
CC(=O)NC1=NN(C(C)=O)C(C)(c2ccccc2)S1 (stereo unspecified)	-7%	-8%[60.1 µM]	7%	-2%	7.1µM*	nt
O=C(Nc1ccc(C2=NCCN2)cc1)c1ccc(C(=O)Nc2ccc(C3=NCCN3)cc2)c(Cl)c1	?	?	?	-16%	0.89µM*	-9
COc1cc(/C=C(\C#N)C(=O)Nc2ccc3c(c2)OCCO3)ccc1O	?	-2%	20%	-18%	-8%	-56*
COc1ccc(C(=O)NNc2ncnc3c2cnn3-c2ccc(C)cc2C)cc1	nt	-5%[60.1 µM]	-16%	-6%	2%	nt
COc1cc2c(cc1OC)C(c1cc(OC)c(O)c(OC)c1)CC(=O)N2 (stereo unspecified)	nt	0%	7%	-9%	0%	nt
COC(=O)CC1Oc2ccc(F)cc2-n2cc(-c3ccc(C)cc3)nc21 (stereo unspecified)	nt	-17%	-14%	-7%	-26%	nt
COC(=O)c1ccc(CSc2nnc(C)s2)cc1	?	1%	-1%	-15%	15%	-51*
CCc1ccc(NC(=O)Cn2ncc3c(C)n(Cc4cccc(Cl)c4)c(C)c3c2=O)cc1	nt	-13%	-10%	-13%	43%	nt
Cc1ccc(NC(=O)COC(=O)/C=C/c2ccc(Br)o2)cc1S(=O)(=O)N(C)C	-6%[11.6 µM]	?	45µM*	5%	-25%	-8
O=C1/C(=N\S(=O)(=O)c2cccs2)C([n+]2ccccc2)=C([O-])c2ccccc21	-3%[11.6 µM]	11%	30%	32µM*	?	0
SMILES	WRN inhibitor	POLK inh	POLI inh	POLH inh	POLB inh	PI5P4Ka inh
Cc1cc2c(c(=O)n1-c1ccccc1)C1O[C@](c3ccsc3)(Cc3ccccc31)O2	nt	nt	nt	nt	5µM*	nt
CC(=O)c1cccc(NC(=O)Cc2cccs2)c1	-10%[57.1 µM]	?	-18%	?	32µM*	nt
Cc1cc(SCC(=O)N/N=C/c2ccc(O)c(O)c2)c(C)cc1Br	-17%	-21%	?	-21%	16µM*	-2
N#Cc1cnn(-c2ccc(F)cc2)c1N	-18%	-22%	48%	-22%	-6%	-52*
COc1cccc(/C=C/c2ccnc3ccccc23)c1OC	nt	-22%	21%	nt	nt	nt
Cc1ccc(C(C2=C(O)CC(C)(C)CC2=O)C2C(=O)CC(C)(C)CC2=O)s1 (stereo unspecified)	56µM*	-13%	-17%	4%	2%	?
Cc1cccc(NC(=O)CSc2nc(N)cc(N)n2)c1	2%[57.1 µM]	0%	30%	-14%	-1%	-6
CCOC(=O)COc1nc(-c2ccco2)cc(-c2ccco2)c1C#N	-16%	?	50µM*	-1%	?	?
CCc1ccccc1NS(=O)(=O)c1ccc2[nH]cc(C(=O)N(CC)Cc3ccccc3)c(=O)c2c1	nt	-11%[60.1 µM]	-28%	?	?	nt
O=C(CCCCn1ccc(=O)[nH]c1=O)Nc1ccc(C(=O)O)c(O)c1	-4%	-4%	24%	-10%	nt	-71*
Cc1cc(S(=O)(=O)N2CCCC2)ccc1OCC(=O)N1CCCCC1	-4%	3%	12%	-2%	16%	3
O=C1c2cccc(O)c2C(=O)c2c(O)cccc21	nt	-9%[60.1 µM]	nt	nt	10%	nt
O=C(O)c1ccc(N[C@@H]2OC[C@@H](O)[C@@H](O)[C@@H]2O)cc1	nt	9%[19.4 µM]	nt	nt	nt	nt
COc1ccc2nc(NNC(=O)c3cc(=O)c4ccccc4o3)sc2c1	-9%[57.1 µM]	11%	-6%	79µM*	?	-76*
CNCc1nc(-c2ccc[nH]2)c2cc(Cl)ccc2n1	nt	6%	19%	nt	nt	nt
O=C(Nc1ccc2nc(-c3cccs3)[nH]c2c1)c1ccco1	-19%	-19%	?	?	32µM*	-12
COc1cc(NS(=O)(=O)c2ccc(NC(=S)NC(=O)c3sc4ccccc4c3Cl)cc2)ncn1	?	-14%	?	25µM*	-23%	?
